Test results reported in PubChem BioAssay AID1508622 (National Center for Advancing Translational Sciences (NCATS), 2021).
The source made the active and inactive calls. The call rests on the fitted dose curve; in most records, active means well fitted activation curve with a large enough effect; inconclusive means small, poorly fitted or top-dose-only effect; inactive means no such curve, though single readings can be large or run the other way.

Assay: Confirmatory qHTS for Identification of Small Molecule Activators of Huntingtin-Antisense Promoter Activity
Details: HEK293 HTT-AS promoter firefly luciferase reporter, 24 h; series mostly up to 57.5 µM; activity change, positive = activation: at the top concentration
Text: Assay Provider: Russell L. Margolis M.D.
Department Neurology, Johns Hopkins University School of Medicine, Baltimore, MD
Huntington's Disease (HD) is a neurodegenerative disorder caused by a CAG repeat expansion in exon 1 of huntingtin (HTT). While there are currently no disease-modifying treatments for HD, recent efforts have focused on development of nucleotide-based therapeutics to lower HTT expression. As an alternative to siRNA or oligonucleotide methods, we hypothesized that suppression of HTT expression might be accomplished by small molecules that either (1) directly decrease HTT expression by suppressing HTT promoter activity or (2) indirectly decrease HTT expression by increasing the promoter activity of HTT-AS, the gene antisense to HTT that appears to inhibit expression of HTT.
We developed and employed a high throughput screen for modifiers of HTT and HTT-AS promoter activity using luminescent reporter HEK293 cells; of the 52,041 compounds tested, we identified 898 replicable hits. We used a rigorous stepwise approach to assess compound toxicity and the capacity of the compounds to specifically lower huntingtin protein in 5 different cell lines, including HEK293 cells, HD lymphoblastoid cells, mouse primary neurons, HD iPSCs differentiated into cortical-like neurons, and HD hESCs. We found no compounds which were able to lower huntingtin without lowering cell viability in all assays, though the potential efficacy of a few compounds at non-toxic doses could not be excluded.
SEQUENCE No. (1, 2, 3, etc.); […] (e.g., Cells, Incubation, Reagent, etc.); VALUE and DESCRIPTION.
1; Reagent; 4 uL; 2,500 Hek293 luciferase reporter cells per wells
3; Compound; 23 nL; Control inhibitor / compound library
5; Reagent; 2.5 uL; Firefly Luc reagent; Dual-Glo Luciferase Reporter Assay System (Promega)
6; Time; 10 min; room temperature incubation
7; Detection; Luminescence; FLuc
NOTES (numbers refer to sequence above)
1; High-throughput screening, measuring luminescence from a Hek293 luciferase reporter, was performed in 1,536 well white-walled tissue-culture treated plates. 2,500 cells were plated in 4 uL of Opti-MEM per well using a Multidrop Combi Reagent Dispenser (ThermoFisher).
2; Assay plates were cultured for 24 hours.
3; Control inhibitor (PTC124; final concentration of 50 uM) and compound library (at final concentrations of 460 nM - 57.5 uM) were added to the assay plate using the Kalypsis Pintool Robotic System equipped with 1536 pinheads.
4; Cells were then incubated for 24 hours at 37C prior to luminescence measurements.
5; In all cases, luminescence was measured using the Dual-Glo Luciferase Reporter Assay System (Promega) following the manufacturer's instructions.
6; Room temperature incubation.
7; Luminescence signal was obtained using the PerkinElmer ViewLux plate reader. Results were normalized to vehicle control (0% activity) and zero RLU (-100% activity).
Potency means the concentration at half of the fitted maximal effect.

Activity change, positive = activation, inactive:
CCOc1ccc(S(=O)(=O)NCCc2sc3nc(-c4ccc(F)cc4)nn3c2C)cc1 -84.3%
COc1ccc(N2CCN(C(=O)c3cc4c(-c5ccccc5F)nn(C)c4s3)CC2)cc1 -59.8%
CCc1ccc(CNC(=O)c2ccc3nc(SCc4ccc(F)cc4)n(C)c3c2)cc1 -30.6%
COc1ccccc1CNC(=O)Cn1c(=O)oc2cc(S(=O)(=O)N3CCC(C)CC3)ccc21 -39.5%
CC(=O)N1CCCc2cc(S(=O)(=O)N3CCN(c4ccccc4F)CC3)ccc21 -37%
CCOc1ccc(NC(=O)c2ccc(F)c(S(=O)(=O)N(CC)Cc3ccccc3)c2)cc1 -86.7%
CC(C)c1nc2ccc(C(=O)NCCCN3CCN(c4cccc(Cl)c4)CC3)cc2o1 -39%
CO[C@H]1C=CC=C(C)C(=O)NC2=CC(=O)C(NCCN(C)C)=C(C[C@@H](C)C[C@H](OC)[C@@H](O)[C@@H](C)C=C(C)[C@@H]1OC(N)=O)C2=O -6.23%
CCCNc1nc(NCc2ccccc2OC)c2cnn(C)c2n1 -31.6%
O=C(CSc1nc(-c2ccc(F)cc2)[nH]c1-c1ccc(F)cc1)Nc1ccc2c(c1)OCCO2 -52.4%
COc1cc(Br)c(C2CC(=O)Nc3cc4c(cc32)OCCO4)cc1OC (stereo not given) -54.1%
CN(CC(=O)Nc1ccc(OC(F)(F)F)cc1)S(=O)(=O)c1ccc2c(c1)CCC(=O)N2 -49.6%
Cc1ccccc1C(=O)Nc1sc2c(c1C(=O)O)CCC(C(C)(C)C)C2 (stereo not given) -32.5%
Cc1cccc(N2CCN(C(=O)c3ccc4c(c3)N(Cc3cccc(Cl)c3)C(=O)c3ccccc3S4=O)CC2C)c1 (stereo not given) -32.2%
O=C(NCCSc1c(-c2ccccc2)[nH]c2ccccc12)c1ccc(S(=O)(=O)N2CCOCC2)cc1 -26.7%
Cc1cc(NC(=O)c2cc(Cl)ccc2Cl)ccc1-c1cc2ccccc2oc1=O -43.5%
COc1ccc(S(=O)(=O)NCCc2sc3nc(-c4ccc(C)cc4)nn3c2C)cc1F -64.4%
COc1ccc(NC(=O)c2ccc(-c3nc(CSc4ccccc4)c(C)o3)cc2)c(OC)c1 -23.6%
COc1cc(C(=O)NCCSc2c(-c3ccccc3)[nH]c3ccccc23)cc(OC)c1OC -36.2%
Cc1ccc(Cl)cc1-n1ncc2c(N3CCC(C)CC3)ncnc21 -31.2%
C=Cc1ccc(Cn2c(C(=O)O)c(CNCc3ccccc3)c3ccc(C)cc32)cc1 -49%
CCN(CC)S(=O)(=O)c1ccc(C(=O)NCCSc2c(-c3ccc(OC)cc3)[nH]c3ccccc23)cc1 -9.42%
CCS(=O)(=O)c1ccc(C(=O)N2CCN(c3nc4c(OC)ccc(C)c4s3)CC2)cc1 -43%
Cc1cccc(Cn2c(SCc3ccc(C(=O)N4CCCCCC4)cc3)nc3ccncc32)c1 -47.9%
Cc1oc(-c2ccc(C(=O)NCc3ccccc3Cl)cc2)nc1CN1CCc2ccccc21 -78.9%
CCOc1ccc(S(=O)(=O)NCCc2csc(-c3ccc(Cl)cc3)n2)cc1 -92.4%
Cc1cccc(NC(=O)c2cnn(-c3ccccc3)c2-n2cccc2)c1C -33.2%
CCOC(=O)c1cc(-c2ccc(F)cc2)n(CCC(=O)NCCc2ccc(C)cc2)c1C -9.24%
CCc1ccc(NC(=O)c2ccc3oc(=O)n(Cc4ccccc4)c3c2)cc1 -41.5%
CCOC(=O)C1=C(CN2CCN(c3ccc(OC)cc3)CC2)NC(=O)NC1c1ccc(OC)cc1 (stereo not given) -49.8%
COc1ccc(S(=O)(=O)N(CCc2ccccc2)CC(=O)Nc2cc(C)cc(C)c2)cc1OC -24.1%
O=C(Nc1ccc(Br)cc1)c1ccc(Br)c(S(=O)(=O)N2CCCCC2)c1 -81.9%
Cc1nnc(N2CCN(c3cccc(C(F)(F)F)c3)CC2)c2c1nnn2Cc1ccccc1 -69%
O=C(Nc1ccc(F)cc1F)c1ccc2c(c1)CCN2S(=O)(=O)c1ccc(Cl)cc1 -22.6%
CCOc1ccc(CCNC(=O)c2cc3c(-c4cccc(OC)c4)nn(C)c3s2)cc1OCC -43.8%
Cc1ccccc1Nc1sc(C(=O)c2ccc(F)cc2)c(N)c1C(=O)NCCc1ccccc1 -2.08%
COc1ccc(-c2cccc(NS(=O)(=O)c3cc(C)c(OC)c(C)c3C)c2)nn1 -87.8%
COc1ccc(N2CCN(C(CNC(=O)c3ccc(C)cc3)c3ccc4c(c3)OCO4)CC2)cc1 (stereo not given) -26.2%

Potency, active:
O=C(Nc1cccc(C(=O)N2CCN(c3ccc(Cl)cc3)CC2)c1)c1nsc2ccccc12 0.151 µM
CC(=O)c1ccc(NS(=O)(=O)c2ccc3[nH]c(=O)[nH]c3c2)cc1 7.57 µM
